# Test results taken from PubChem BioAssay AID743360 (Molecular Libraries Program, Specialized Chemistry Center, …, 2014).
# Activity calls are given as the source filed them.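 How the source made its calls: active means calcium retention capacity relative to untreated control above about 1.1 ratio (limit read from the data); inactive means the rest.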
# Assay: mtPTP inhibition via calcium retention, dose response, biochemical, dry powder samples, uHTS hits, Calcium Green-5N (AID 743360)
# Settings: isolated mitochondria, Ca retention capacity
row,SMILES,CRC/CRC0 ratio at 12.5 uM (higher = more inhibition)
1,O=C(Nc1cc(Cl)ccc1F)c1cc(-c2cccc(O)c2)on1,6.53 (active)
2,O=C(Nc1ccc(Cl)cc1)c1cc(-c2cccc(O)c2)on1,3.44 (active)
3,COc1ccc(Cl)cc1C(=O)Nc1ccccc1,1.07 (inactive)
4,CN1CCN(Cc2ccc(NS(=O)(=O)c3ccc(F)c(Cl)c3)cc2)CC1,1.07 (inactive)
5,CN1CCN(c2ccc(NS(=O)(=O)c3ccc(F)c(Cl)c3)cc2)CC1,1.08 (inactive)
6,O=C(Nc1ccccc1C(F)(F)F)c1cc(-c2ccccc2)on1,> 1 (inactive)
7,O=S(=O)(Nc1ccc(CN2CCCCC2)cc1)c1ccc(F)c(Cl)c1,1.07 (inactive)
8,CN1CCN(c2ccc(Cl)cc2NC(=O)/C=C/c2cccc(F)c2)CC1,1.53 (active)
9,Cc1ccc(Cl)cc1NC(=O)c1cc(-c2cccc(O)c2)on1,9.18 (active)
10,COc1ccc(Cl)c(C(=O)Nc2ccc(CN3CCCCC3)cc2)c1,> 1 (inactive)
11,COc1ccc(Cl)cc1S(=O)(=O)Nc1ccc(N2CCN(C)CC2)cc1,1.03 (inactive)
12,COc1ccc(Cl)cc1C(=O)Nc1ccc(CN2CCCCC2)cc1,1.8 (active)
13,COc1ccc(Cl)c(C(=O)Nc2cccc(CN3CCN(C(=O)OC(C)(C)C)CC3)c2)c1,1.04 (inactive)
14,COc1ccc(Cl)c(C(=O)Nc2ccc(CN3CCN(C)CC3)cc2)c1,> 1 (inactive)
15,O=C(Nc1cc(Cl)cc(Cl)c1)c1cc(-c2cccc(O)c2)on1,12.1 (active)
16,CCCc1cc(C(=O)Nc2ccc(Br)cc2)no1,1.02 (inactive)
17,COc1ccc(Cl)cc1C(=O)Nc1ccc(N2CCN(C)CC2)cc1,1.2 (active)
